# Test results as given in PubChem BioAssay (NCATS).
# Inconclusive results are not listed. Values without a mark were called inactive. Active and inactive are the calls of the source. Calls come from the whole dose curve; as a rule, active = well fitted activation curve with a large enough effect; inconclusive = small, poorly fitted or top-dose-only effect; inactive = no such curve, though single readings can be large or run the other way.
# Target: Cellular tumor antigen p53 (Homo sapiens) (UniProt P04637)
# Assay: Primary qHTS for small molecule compounds that upregulate eGFP-tagged delta133p53alpha (in N-terminal) cells. (AID 2060322); note: nearly all actives have a fitted effect of over 75% in size;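 for activation: series mostly up to about 56 µM; 0% = DMSO vehicle and 100% = reference activator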
# Details: NCI-H358 eGFP-delta133p53alpha fluorescence, 24 h; activation: hits give high values
# Summary of the method: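 NCI-H358 cells pre-induced 24 h with 10 ng/ml doxycycline for eGFP-delta133p53alpha, plated dox-free and exposed 24 h at 37C to titrated compounds. Fixed, Hoechst-stained; gated GFP peak intensity by laser scanning cytometry, normalized to DMSO (0%) and 57.5 uM 5-azacytidine (100%).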
# Potency is the fitted concentration of half-maximal effect.
# Cellular tumor antigen p53 (Homo sapiens), sequence (P04637 whole entry, looked up): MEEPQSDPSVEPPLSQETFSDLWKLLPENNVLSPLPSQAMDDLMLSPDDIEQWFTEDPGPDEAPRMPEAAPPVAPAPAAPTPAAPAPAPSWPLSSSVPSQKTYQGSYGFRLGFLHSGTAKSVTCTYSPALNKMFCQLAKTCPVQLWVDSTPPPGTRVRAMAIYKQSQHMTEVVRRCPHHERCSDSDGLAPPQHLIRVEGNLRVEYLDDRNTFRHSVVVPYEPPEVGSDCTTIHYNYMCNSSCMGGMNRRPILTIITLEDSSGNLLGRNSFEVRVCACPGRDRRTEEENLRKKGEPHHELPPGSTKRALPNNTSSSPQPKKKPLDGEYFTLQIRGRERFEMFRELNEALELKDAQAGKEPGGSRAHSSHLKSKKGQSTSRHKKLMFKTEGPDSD
SMILES,activation [%],Potency
O=C(N[C@H]1CN2CCC1CC2)c1cc2cccc(Cl)c2s1,38.7,–
C/C=C(\C)C(=O)OC1CC2C(CC=C3CC(OC4CC(OC)C(OC5CC(OC)C(OC6OC(C)C(OC7OC(CO)C(O)C(O)C7O)C(OC)C6O)C(C)O5)C(C)O4)CCC32C)C2(O)CCC(C(C)=O)C12C (centres undefined),-6.25,–
C=C(C)C(=O)O[C@H]1[C@@H]2[C@H](C)C(=O)O[C@@H]2C[C@@H](C)[C@@H]2C=CC(=O)[C@]21C,–,13.2 µM (active)
CCN1C[C@]2(COC)[C@H](O)C[C@H](OC)[C@]34[C@@H]5C[C@]6(O)[C@H](OC(=O)c7ccccc7)[C@@H]5[C@@](O)([C@H]([C@H](OC)[C@H]23)[C@@H]14)[C@@H](O)[C@@H]6OC,10.3,–
COCC(C(=O)OC1CC2CCC(C1)N2C)c1ccccc1 (centres undefined),4.33,–
CC1=CC2/C=C(\C)CCC(O)C3OC(C)(C)OC3CC(=O)OC23C(=O)NC(CC(C)C)C3C1C (centres undefined),6.87,–
CC(C)(C)NC[C@H](O)c1ccc(O)cc1Cl,-6.33,–
C[C@H]1C(=O)O[C@H]2[C@H](O)[C@]34C5OC(=O)[C@]3(O[C@@H]3OC(=O)[C@H](O)C34[C@H](C(C)(C)C)[C@H]5O)C12O (some centres undefined),-12.2,–
CO[C@@H]1[C@@H](O)[C@@H](O[C@H]2CC[C@]3(C=O)C4CC[C@]5(C)[C@@H](C6=CC(=O)OC6)CC[C@]5(O)[C@@H]4CC[C@H]3C2)O[C@@H](C)[C@H]1O[C@@H]1O[C@H](CO[C@@H]2O[C@H](CO)[C@@H](O)[C@H](O)[C@H]2O)[C@@H](O)[C@H](O)[C@H]1O (some centres undefined),-9.92,–
C[C@H]1O[C@@H](O[C@H]2[C@@H](O)C[C@H](O[C@H]3[C@@H](O)C[C@H](O[C@H]4CC[C@@]5(C)[C@H](CC[C@@H]6[C@@H]5CC[C@]5(C)[C@@H](C7=CC(=O)OC7)CC[C@]65O)C4)O[C@@H]3C)O[C@@H]2C)C[C@H](O)[C@@H]1O,5.34,–
CCCCOC(=O)c1ccnc2cc(C(OCCN3CCCCC3)c3ccccc3Cl)sc12 (centres undefined),25.7,–
C=CC(C)(C)C12C=C(O)C(=O)N3/C(=C\c4cnc[nH]4)C(=O)NC31N(OC)c1ccccc12 (centres undefined),–,4.65 µM (active)
CC1=CC(=O)[C@@H](O)[C@@]2(C)C1C[C@H]1OC(=O)[C@H](O)[C@@]3(O)[C@@H](C)[C@@H](O)[C@H](O)C2[C@@]13C (some centres undefined),–,14.8 µM (active)
CN1CCc2cc3c(cc2[C@H]1[C@@H]1OC(=O)c2c1ccc1c2OCO1)OCO3,-11,–
C[C@]12CCC(=O)C=C1CC[C@@H]1[C@@H]2[C@@H](O)C[C@]2(C)C(=O)CC[C@@H]12,11,–
CCCCCn1cc(C(=O)c2cccc3ccccc23)c2ccccc21,20.5,–
CCC1C2CC3C4N(C)c5ccccc5C45CC(C2C5O)N3C1O (centres undefined),9.82,–
C[N@@+]1(CC2CC2)CC[C@]23c4c5ccc(O)c4O[C@H]2C(=O)CC[C@@]3(O)[C@H]1C5,-5.67,–
C[C@@H]1C(=O)O[C@H]2[C@H](O)[C@@]34[C@@H]5OC(=O)[C@@]3(O[C@@H]3OC(=O)[C@@H](O)[C@@]34[C@H](C(C)(C)C)[C@H]5O)[C@@]12O,2.68,–
CC(C)(C)[C@]1(O)C[C@@H]2OC(=O)C[C@@]23C(=O)O[C@@H]2OC(=O)[C@@H](O)[C@]213,-1.79,–

SMILES,activation [%],Potency
C/C=C(\C)C(O)C(C)/C=C(C)/C=C/C/C(C)=C/Cc1nc(OC)c(OC)c(O[C@@H]2O[C@@H](C)[C@H](O)[C@@H](O)[C@H]2O)c1C (some centres undefined),-19.1,–
CCOC(=O)c1ncn2c1CN(C)C(=O)c1c(I)cccc1-2,7.67,–
CC1=CC2/C=C(\C)CCCC(O)/C=C/C(=O)OC23C(=O)NC(CC(C)C)C3C1C (centres undefined),1.79,–
CC12CCC3C(CCC4(O)CC(O)CCC34C=O)C1(O)CCC2C1=CC(=O)OC1 (centres undefined),–,10.7 µM (active)
C[C@]12CC[C@H](O)C[C@@H]1CC[C@@H]1[C@@H]2CC[C@]2(C)C(=O)CC[C@@H]12,6.33,–
CC(=O)OC[C@]12C[C@H](OC(=O)CC(C)C)C(C)=C[C@H]1O[C@@H]1[C@H](O)C[C@@]2(C)[C@]12CO2,–,3.7 µM (active)
C=CC(C)(C)c1[nH]c2cccc3c2c1C[C@@H]1[C@@H]3[C@@H](OC(C)=O)[C@H](C)CN1C,1.53,–
C=C(CO)C(=O)O[C@H]1C/C(C)=C/CC/C(CO)=C/[C@H]2OC(=O)C(=C)[C@H]12,-16.8,–
CCC1NC(=O)C2C(Cl)C(Cl)CN2C(=O)C(C(C)O)NC(=O)CC(c2ccccc2)NC(=O)C(CO)NC1=O (centres undefined),8.93,–
COC(=O)C12C(=O)C(C)(O)C(=O)C1(C)C(C)=CC1C34CCC(OC3=O)C(C)(CO)C4CCC12C (centres undefined),-16.8,–
CC(O)(c1ccccc1)C(Cc1ccc(Cl)cc1)n1cncn1 (centres undefined),-8.59,–
Cc1ccc(Cn2nc(C(=O)N[C@@H]3C(C)(C)[C@@H]4CC[C@@]3(C)C4)cc2-c2ccc(Cl)c(C)c2)cc1,-9.82,–
c1ccc([C@@H]2C[C@H]2NC2CCNCC2)cc1,13.8,–
CO/C1=C\C(C)=C\[C@@H](C)[C@@H](O)[C@@H](C)C/C(C)=C/C=C/[C@H](OC)[C@@H]([C@@H](C)[C@@H](O)[C@H](C)[C@@]2(O)C[C@@H](O)[C@H](C)[C@@H](C(C)C)O2)OC1=O,13,–
N#CC(OC1OC(COC2OC(CO)C(O)C(O)C2O)C(O)C(O)C1O)c1ccccc1 (centres undefined),8.4,–
CCC1CN2CCc3cc(OC)c(OC)cc3C2CC1CC1=NCCc2cc(O)c(OC)cc21 (centres undefined),23.2,–
COC1C=CC23c4cc5c(cc4COC2(O)CN(C)C3C1)OCO5 (centres undefined),-5.36,–
C[C@]12CC[C@H](O)CC1=CC[C@@H]1C2CC[C@]2(C)[C@@H](C3=CC(=O)OC3)CC[C@]12O (some centres undefined),2.29,–
Clc1ccc([C@]23CNC[C@H]2C3)cc1Cl,-21.7,–
